Assay outcomes (PubChem)
BAZ2B inh = BAZ2B (human) inhibition | AID 504333 | AlphaScreen BAZ2B-H3K14Ac peptide displacement | Q9UIF8 | 4.4% of 360,000 active | Potency, µM (doses to about 114 µM), without a hit: at the highest dose activity change, negative = inhibition, most hits filed as inhibitors; note: % is set by controls: 0 for no effect and ±100 for the full control effect; nearly all actives have a fitted effect of over 60% in size
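Multi-concentration screen (max 110 uM) measuring displacement of acetylated histone H3 peptide from BAZ2B by AlphaScreen, using 50 nM protein, 50 nM peptide and 10 ug/mL streptavidin donor plus Ni-chelate acceptor beads.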
JMJD2A Tudor = JMJD2A Tudor domain (human) inhibition; O75164; Potency, µM (series often up to 114 µM), for the others: top-dose activity change, negative = inhibition, actives largely listed as inhibitors; 4.4% of 390,000 active; AlphaScreen JMJD2A-Tudor / H3K4me3 peptide binding; note: % is set by controls: 0 for no effect and ±100 for the full control effect; nearly all actives have a fitted effect of over 50% in size
G9a block = blocks human histone lysine methyltransferase G9a | Q96KQ7 | G9a H3K9 monomethylation, AlphaScreen, 2 h | Potency, µM (titrated, usually from 102 µM), for the others: at the highest dose activity, negative = inhibition, most hits filed as inhibitors | 8.8% of 350,000 active | AID 504332; note: % is set by controls: 0 for no effect and ±100 for the full control effect; nearly all actives have a fitted effect of over 75% in size
Target sequence (Q96KQ7 913-1193 limits assumed): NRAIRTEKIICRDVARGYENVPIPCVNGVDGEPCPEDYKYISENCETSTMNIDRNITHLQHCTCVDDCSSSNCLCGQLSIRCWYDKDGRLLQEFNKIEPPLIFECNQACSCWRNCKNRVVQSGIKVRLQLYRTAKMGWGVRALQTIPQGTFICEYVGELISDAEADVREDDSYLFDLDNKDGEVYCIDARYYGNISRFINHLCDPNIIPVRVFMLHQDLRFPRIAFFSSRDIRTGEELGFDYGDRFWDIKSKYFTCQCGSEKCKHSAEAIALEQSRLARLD
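Enzyme 20 nM + cpd, 15 min RT; add b-H3K9 pep 500 nM / SAM 20 uM; 2 h RT; anti-H3K9me1 Ab 0.5 ug/mL + SA donor / anti-rabbit acceptor beads 20 ug/mL each, 10 min; AlphaScreen read.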
HP1b chromo inh = inhibitors of HP1-beta chromodomain binding to methylated histone tails | AID 540317 | Potency, µM (top dose mostly 114 µM), without a hit: at the highest dose activity change, negative = inhibition, hits mostly inhibitors | 0.56% of 390,000 active | P83916 | AlphaScreen HP1-beta / biotin-H3K9me3 peptide binding; note: nearly all actives have a fitted effect of over 70% in size
Target sequence (P83916 whole entry, looked up): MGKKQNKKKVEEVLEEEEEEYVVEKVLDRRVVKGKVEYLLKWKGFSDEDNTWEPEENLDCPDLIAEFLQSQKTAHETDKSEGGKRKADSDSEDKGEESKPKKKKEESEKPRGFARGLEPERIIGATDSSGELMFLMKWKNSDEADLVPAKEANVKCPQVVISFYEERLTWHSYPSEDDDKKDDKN
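AlphaScreen: HP1-beta (50 nM) preformed 30 min with biotin-H3(1-18)K9me3 peptide (50 nM) in PBS pH 7.4, 0.01% Tween-20. Compound added for 30 min at RT, then streptavidin donor/nickel chelate acceptor beads (10 ug/mL) for 30 min.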
GLS inh = inhibitors of human glutaminase (GLS) | GLS enzymatic activity, qHTS titration | Potency, µM (highest dose often 45.5 µM), for inactives: at the highest dose activity change, negative = inhibition, hits mostly inhibitors | 0.21% of 410,000 active | AID 624170; note: % is set by controls: 0 for no effect and ±100 for the full control effect
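Glutamate formation by hKGA was monitored fluorometrically using coupled glutamate oxidase, HRP and Amplex Red. Substrate was added as 1 mM L-glutamine solution; incubation was 30 min at RT after an initial read.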
L3MBTL1 inh = L3MBTL1 (human) inhibition; Q9Y468; AlphaScreen L3MBTL1–H3K9me1 peptide binding; Potency, µM (top dose mostly 57.1 µM), for the others: at the top dose activity, negative = inhibition, usual class: inhibitors; 0.66% of 230,000 active; AID 485360; note: % is set by controls: 0 for no effect and ±100 for the full control effect; nearly all actives have a fitted effect of over 60% in size
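Displacement of a biotinylated histone H3(1-15) peptide monomethylated at Lys9 (75 nM) from L3MBTL1 (50 nM) was measured by AlphaScreen after a 30 min room-temperature compound incubation; cefsulodin titration served as intraplate control.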
* hit, by the source's call; u = inconclusive; x = no result given; ! = not active in a repeat; [ ] = another dose, or the depositor's remark. Only some compounds are listed: those with a hit (about 10% of all), similar ones and a draw of the others. Calls come from the whole dose curve; as a rule, active = well fitted curve in the direction sought with a large enough effect; inconclusive = small, poorly fitted or top-dose-only effect, or another doubt; inactive = no such curve, though single readings can be large; an effect the other way counts as inactive or inconclusive. Potency is the fitted concentration of half-maximal effect.

SMILES | BAZ2B inh | JMJD2A Tudor | G9a block | HP1b chromo inh | GLS inh | L3MBTL1 inh
CCCNC(=O)c1cnn2c(C)c(Cc3c(C)cc(C)cc3C)c(C)nc12 | 10% | u | -3%[59 µM] | 12% | -16% | x
O=C(Oc1ccccc1)N1CCC2(CCN(Cc3ccccc3)CC2)CC1 | x | x | 8%[12.7 µM] | x | x | x
CCCSc1cc(OC)c(CCN)cc1OC | x | x | x | x | -2%[99.4 µM] | x
Oc1ccc2c3c1O[C@H]1c4[nH]c5c(c4C[C@@]4(O)[C@@H](C2)N(CC2CC2)CC[C@]314)C[C@@]1(O)[C@H]2Cc3ccc(O)c4c3[C@@]1(CCN2CC1CC1)[C@H]5O4 | x | x | 14µM* | x | x | x
CCN1C(=O)C(=Cc2ccc(N3CCOCC3)o2)C(=O)N(CC)C1=S | 40µM* | -34% | x | -8% | 1% | -6%
CN1C(=O)C(=Cc2ccc(N3CCOCC3)o2)C(=O)N(C)C1=S | u | -19% | -4% | -22% | 7% | -5%
CCCCC(=O)N/N=C/c1c(O)n(CC)c(=S)[nH]c1=O | u | u | -11%[59 µM] | 55% | 10% | -3%
CCC(CC)NC1CCCCC1OC (stereo not drawn) | u | 50µM* | u | 19% | 60% | 6%
C=CCN1C(=O)/C(=C\c2ccc(N3CCOCC3)o2)C(=O)NC1=S | 1% | -9% | 8.9µM* | 1% | -10% | -7%
CCC(CO)NC(=O)C1C=C2c3cccc4[nH]cc(c34)CC2N(C)C1 (stereo not drawn) | -6% | -24% | u | 39% | 26% | 7%
Oc1ccc2c3c1O[C@H]1c4[nH]c5ccccc5c4C[C@@]4(O)[C@@H](C2)N(CC2CC2)CC[C@]314 | -2% | u | u | -3% | -3% | 2%
COC(=O)C1C=C2c3cccc4[nH]cc(c34)CC2N(C)C1 (stereo not drawn) | 40µM* | x | u | x | x | x
C=CCN(CC#CCOc1ccccc1OC)CC=C | 50µM* | x | 18µM* | x | x | 6%[11.4 µM]
CC(N)Cc1ccccc1Sc1ccc(O)cc1 (stereo not drawn) | -5%[57.1 µM] | x | 35µM* | x | x | 3%
CSc1ccc(C(=O)C2CCCN(Cc3cc4ccccc4[nH]3)C2)cc1 (stereo not drawn) | 20µM* | 11µM* | 16µM* | u | -1% | -10%
CC[C@@H](CO)NC(=O)[C@@H]1C=C2c3cccc4c3c(cn4C)C[C@H]2N(C)C1 | u | -23% | 6.3µM*! | 22% | 29% | -14%
O=C(Nc1ccc2nc(-c3cccs3)c(-c3cccs3)nc2c1)N1CCCCC1 | x | 13% | x | 57% | x | x
O=[N+]([O-])c1cccc(NP(=O)(N2CC2)N2CC2)c1 | x | -3% | x | 17%[57 µM] | -5% | x
CCC(C)N1C(=O)/C(=C\c2cnc(N(C)C)nc2)C(=O)NC1=S (stereo not drawn) | u | u | 7.9µM* | -1% | u | -5%[11.4 µM]
CCC(C)N1C(=O)/C(=C\c2cc3c4c(c2)CCCN4CCC3)C(=O)NC1=S (stereo not drawn) | u | 14µM* | 45µM* | u | -4% | -26%
COC(=O)c1ccccc1OC(=O)c1ccc(Br)o1 | 12% | -9% | 1%[12.7 µM] | 50% | 0% | 3%[11.4 µM]
COc1cc(/C=C/[N+](=O)[O-])ccc1OC(=O)c1cccnc1 | -32% | -23% | 3.5µM* | 16% | 57% | -8%
Oc1ccc2ccccc2c1CN1CC=C(c2ccccc2)CC1 | -15% | -2%[57.1 µM] | 45µM* | 51% | -22% | 4%
CCC(=O)OC1(c2ccccc2)CCN(C)CC1 | x | x | x | x | -2%[99.4 µM] | x
CN1/C(=C\C=C2C(=O)NC(=O)NC2=O)C(C)(C)c2ccccc21 | -12% | 4% | 18%[59 µM] | 37% | -1% | x
SMILES | BAZ2B inh | JMJD2A Tudor | G9a block | HP1b chromo inh | GLS inh | L3MBTL1 inh
C#C[C@]1(O)CC[C@H]2[C@@H]3CCC4=Cc5nc6nc7ccccc7n6cc5C[C@]4(C)[C@H]3CC[C@@]21C | 3% | -6% | 25µM* | 40% | 0% | 15%
CN1/C(=C\C=Nc2ccccc2)C(C)(C)c2ccccc21 | u | -14% | 79µM* | 17% | 24% | -5%
CC[C@@H](CO)NC(=O)[C@@H]1C=C2c3cccc4[nH]cc(c34)C[C@H]2N(C)C1 | x | -27% | 14µM* | 6% | 4% | x
CCC(C)N1C(=O)/C(=C\c2ccc(N3CCCCCC3)cc2)C(=O)NC1=S (stereo not drawn) | 45µM* | u | 3.5µM* | u | 150% | -7%
O=C(CSC(=S)N1CCCC1)N/N=C/c1c(O)[nH]c(=S)[nH]c1=O | x | 56µM* | x | 33% | 15% | -26%
CC(Cc1ccccc1Sc1ccc(O)cc1)N(C)C (stereo not drawn) | -2% | -20% | -7%[2.33 µM] | 7% | 29% | x
CC[C@H](CO)NC(=O)[C@H]1C=C2c3cccc4[nH]cc(c34)C[C@@H]2N(C)C1 | x | x | 7.9µM* | x | x | x
Clc1cccc(CNCCc2c[nH]c3ccccc23)c1 | 50µM* | 7.1µM* | 11%[2.33 µM] | u | 12% | x
COCCn1c(O)c(/C=N/NC(=O)CSC(=S)N2CCCC2)c(=O)[nH]c1=S | -1% | 89µM* | -23%[59 µM] | 37% | 18% | 2%
COc1cc2c(cc1/C=C/[N+](=O)[O-])OCO2 | -30% | -23% | u | 44% | 2% | x
c1ccc2c(CCNC3CCCCC3)c[nH]c2c1 | u | 32µM* | 13µM* | 79µM* | 0% | -20%
Cc1ccc(Cn2cccc(C(=O)Nc3ccc4c(c3)OCCO4)c2=O)cc1 | -12% | -20% | -21%[59 µM] | 16% | -1% | x
O=C(O)c1ccccc1NS(=O)(=O)c1cccc(N=Nc2c(O)[nH]c(=S)[nH]c2=O)c1 | -12% | -17% | 50µM* | -18% | 24% | 0%
NC(CO)Cc1ccccc1 (stereo not drawn) | x | x | -2%[2.33 µM] | x | x | x
Cc1ccc(-n2c(/C=C/c3ccccc3)nc3ccccc3c2=O)cc1Cl | 2% | -4% | 10%[59 µM] | 17% | 3% | x
CSc1ccc(C(=O)C2CCCN(Cc3cccnc3)C2)cc1 (stereo not drawn) | -5% | -30% | 2% | -25% | 2% | -8%
CC(=O)C1CCC2C3CCC4=CC(=O)CC[C@@]4(C)C3CC[C@]12C (stereo partly drawn) | x | x | -21%[2.33 µM] | x | x | x
c1ccc2c(CCNC3=NCCC3)c[nH]c2c1 | 8% | -20% | 1%[59 µM] | 13% | 31% | 1%
CCN(CC)C(=O)N[C@@H]1C=C2c3cccc4[nH]cc(c34)C[C@H]2N(C)C1 | x | x | u | x | 6% | x
CCC(C(=O)O)C1CCC(C)C(C(C)C(O)C(C)C(=O)C(CC)C2OC3(C=CC(O)[C@@]4(CC[C@](C)(C5CC[C@@](O)(CC)C(C)O5)O4)O3)C(C)CC2C)O1 (stereo partly drawn) | x | x | 1%[2.33 µM] | x | u | x
